The full ranking holds about 16,000 sequences; the median of “rpm ratio (pull-down/input)” is about 0.94, and the highest 2% start at about 1.7. The full list was thinned out, with the highest values kept by preference.
target: T1, MBP-FoxP1dN (Mus musculus, UniProt P58462 326-579); experiment: PD-seq (MBP pull-down with sequencing); 20 mM Tris-HCl pH 7.5, 100 mM NaCl, 1.5 mM MgCl2, 0.4 uM protein, 0.1 uM dsDNA library, 30 min, room temperature, amylose pull-down; high values mean tight binding; conditions: protein: recombinant; tags: His6-MBP; chain copies: 2; dsDNA, one strand shown
T1 sequence: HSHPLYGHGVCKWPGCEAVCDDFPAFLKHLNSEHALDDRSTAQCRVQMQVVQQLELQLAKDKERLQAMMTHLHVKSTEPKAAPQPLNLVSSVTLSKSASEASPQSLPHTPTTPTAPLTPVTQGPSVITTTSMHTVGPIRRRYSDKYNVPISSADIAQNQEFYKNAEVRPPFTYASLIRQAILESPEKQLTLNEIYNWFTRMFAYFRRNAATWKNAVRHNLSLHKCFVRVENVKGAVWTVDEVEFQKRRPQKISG
Method in brief: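 In Tris pH 7.5 buffer with NaCl and MgCl2, 0.4 µM His6-MBP-tagged mouse FoxP3 or FoxP1 fragment lacking the N-terminus, from E. coli, met 0.1 µM Klenow-filled double-stranded degenerate DNA library for 30 min at room temperature. Three washes on amylose resin followed capture of the complexes, then proteinase K release of DNA, PCR barcoding and Illumina sequencing. Binding is taken as pooled-replicate reads-per-million enrichment of pull-down relative to input.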

| Sequence | binding signal |
| --- | --- |
| GATGATTGTTCTCCCAGCTGATGAATTAAGTCCTTCGAGTAAACAAATTTTCCTAATCTTTCTGTTCAAGCGCCATCTAC | 0.887 RPM ratio (pull-down/input) |
| GATGATTGTTCTCCCAGCTGATGAATTTGCGATCTCGAGTAAACAAATTTTCCTAATCTTTCTGTTCAAGCGCCATCTAC | 0.924 RPM ratio (pull-down/input) |
| GATGATTGTTCTCCCAGCTGATGAATTATTGAGCTCGAGTAAACAAATTTTCCTAATCTTTCTGTTCAAGCGCCATCTAC | 0.941 RPM ratio (pull-down/input) |
| GATGATTGTTCTCCCAGCTGATGAATTCGCGCAGTCGAGTAAACAAATTTTCCTAATCTTTCTGTTCAAGCGCCATCTAC | 0.818 RPM ratio (pull-down/input) |
| GATGATTGTTCTCCCAGCTGATGAATTAGCAGTCTCGAGTAAACAAATTTTCCTAATCTTTCTGTTCAAGCGCCATCTAC | 0.877 RPM ratio (pull-down/input) |
| GATGATTGTTCTCCCAGCTGATGAATTGTGTACTTCGAGTAAACAAATTTTCCTAATCTTTCTGTTCAAGCGCCATCTAC | 1.84 RPM ratio (pull-down/input) |
| GATGATTGTTCTCCCAGCTGATGAATTGTGTTTATCGAGTAAACAAATTTTCCTAATCTTTCTGTTCAAGCGCCATCTAC | 2.92 RPM ratio (pull-down/input) |
| GATGATTGTTCTCCCAGCTGATGAATTGTTTGTTTCGAGTAAACAAATTTTCCTAATCTTTCTGTTCAAGCGCCATCTAC | 2.72 RPM ratio (pull-down/input) |
| GATGATTGTTCTCCCAGCTGATGAATTGTCACCATCGAGTAAACAAATTTTCCTAATCTTTCTGTTCAAGCGCCATCTAC | 1.13 RPM ratio (pull-down/input) |
| GATGATTGTTCTCCCAGCTGATGAATTATTGTGATCGAGTAAACAAATTTTCCTAATCTTTCTGTTCAAGCGCCATCTAC | 1.76 RPM ratio (pull-down/input) |
| GATGATTGTTCTCCCAGCTGATGAATTTTGTTGATCGAGTAAACAAATTTTCCTAATCTTTCTGTTCAAGCGCCATCTAC | 2.8 RPM ratio (pull-down/input) |
| GATGATTGTTCTCCCAGCTGATGAATTATGTGTTTCGAGTAAACAAATTTTCCTAATCTTTCTGTTCAAGCGCCATCTAC | 1.51 RPM ratio (pull-down/input) |
| GATGATTGTTCTCCCAGCTGATGAATTATGAGTCTCGAGTAAACAAATTTTCCTAATCTTTCTGTTCAAGCGCCATCTAC | 0.886 RPM ratio (pull-down/input) |
| GATGATTGTTCTCCCAGCTGATGAATTTACTGTTTCGAGTAAACAAATTTTCCTAATCTTTCTGTTCAAGCGCCATCTAC | 1.35 RPM ratio (pull-down/input) |
| GATGATTGTTCTCCCAGCTGATGAATTTTTTGACTCGAGTAAACAAATTTTCCTAATCTTTCTGTTCAAGCGCCATCTAC | 0.935 RPM ratio (pull-down/input) |
| GATGATTGTTCTCCCAGCTGATGAATTACGGGCATCGAGTAAACAAATTTTCCTAATCTTTCTGTTCAAGCGCCATCTAC | 1.11 RPM ratio (pull-down/input) |

| Sequence | binding signal |
| --- | --- |
| GATGATTGTTCTCCCAGCTGATGAATTAATTGAGTCGAGTAAACAAATTTTCCTAATCTTTCTGTTCAAGCGCCATCTAC | 0.932 RPM ratio (pull-down/input) |
| GATGATTGTTCTCCCAGCTGATGAATTGTGTAATTCGAGTAAACAAATTTTCCTAATCTTTCTGTTCAAGCGCCATCTAC | 1.32 RPM ratio (pull-down/input) |
| GATGATTGTTCTCCCAGCTGATGAATTCCTGTGTTCGAGTAAACAAATTTTCCTAATCTTTCTGTTCAAGCGCCATCTAC | 1.26 RPM ratio (pull-down/input) |
| GATGATTGTTCTCCCAGCTGATGAATTACCGCGATCGAGTAAACAAATTTTCCTAATCTTTCTGTTCAAGCGCCATCTAC | 0.929 RPM ratio (pull-down/input) |
| GATGATTGTTCTCCCAGCTGATGAATTATTAACCTCGAGTAAACAAATTTTCCTAATCTTTCTGTTCAAGCGCCATCTAC | 1.06 RPM ratio (pull-down/input) |
| GATGATTGTTCTCCCAGCTGATGAATTATTATTTTCGAGTAAACAAATTTTCCTAATCTTTCTGTTCAAGCGCCATCTAC | 3.1 RPM ratio (pull-down/input) |
| GATGATTGTTCTCCCAGCTGATGAATTTTTTTACTCGAGTAAACAAATTTTCCTAATCTTTCTGTTCAAGCGCCATCTAC | 0.958 RPM ratio (pull-down/input) |
| GATGATTGTTCTCCCAGCTGATGAATTATAATTCTCGAGTAAACAAATTTTCCTAATCTTTCTGTTCAAGCGCCATCTAC | 0.978 RPM ratio (pull-down/input) |
| GATGATTGTTCTCCCAGCTGATGAATTGTGTATTTCGAGTAAACAAATTTTCCTAATCTTTCTGTTCAAGCGCCATCTAC | 1.75 RPM ratio (pull-down/input) |
| GATGATTGTTCTCCCAGCTGATGAATTCGTGTATTCGAGTAAACAAATTTTCCTAATCTTTCTGTTCAAGCGCCATCTAC | 1.35 RPM ratio (pull-down/input) |
| GATGATTGTTCTCCCAGCTGATGAATTGCACACATCGAGTAAACAAATTTTCCTAATCTTTCTGTTCAAGCGCCATCTAC | 1.31 RPM ratio (pull-down/input) |
| GATGATTGTTCTCCCAGCTGATGAATTGTCAATATCGAGTAAACAAATTTTCCTAATCTTTCTGTTCAAGCGCCATCTAC | 2.23 RPM ratio (pull-down/input) |
| GATGATTGTTCTCCCAGCTGATGAATTAATTGTATCGAGTAAACAAATTTTCCTAATCTTTCTGTTCAAGCGCCATCTAC | 1.44 RPM ratio (pull-down/input) |
| GATGATTGTTCTCCCAGCTGATGAATTAAGAGAATCGAGTAAACAAATTTTCCTAATCTTTCTGTTCAAGCGCCATCTAC | 0.949 RPM ratio (pull-down/input) |
| GATGATTGTTCTCCCAGCTGATGAATTGTTTAGATCGAGTAAACAAATTTTCCTAATCTTTCTGTTCAAGCGCCATCTAC | 2.19 RPM ratio (pull-down/input) |
